# Source: PubChem BioAssay
# GLP1R cytotox – cytotoxicity counter-screen for GLP-1 receptor inverse agonists | HEK293 cAMP-luciferase reporter cells, luminescence, 24 h | Potency, µM (top dose mostly 38.3 µM), without a hit: at the highest dose activity change, negative = inhibition, actives largely listed as inhibitors | hit rate 0.13% among 410,000 | AID 624418;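 further: loss of luciferase light is scored as toxicity; on the % scale 0 is the no-effect control and ±100 the full control effect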
#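 Seeding density was 200 cells/uL; after overnight-length (12 h) culture, 23 nL compounds went on for 24 h at 37 °C. Readout used a luciferase detection reagent, luminescence taken after 12 min at room temperature.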
# PTHR1 ag – agonists of human PTHR1 parathyroid hormone receptor | AID 743266 | Q03431 | hit rate 0.075% among 410,000 | HEK293 GP2 PTHR1 cells, GloSensor cAMP luminescence, 1 h | Potency, µM (top dose mostly 115 µM), for the others: top-dose activation, actives largely listed as activators; further: nearly all actives have a fitted effect of over 55% in size
#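 HEK-293-derived GP2 cells expressing PTHR1 and a GloSensor cAMP reporter, 3,000/well, plated overnight, given luciferin plus IBMX (each 0.5 mM as added) for 1 h at 37 °C, then compound for 1 h at 37 °C. Luminescence was read after 15 min at room temperature.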
# GLP-1R inv ag – acts as inverse agonist at human GLP-1 receptor. Potency, µM (top dose mostly 38.3 µM), inactives show at the top dose activity change, negative = inhibition, usual class: inhibitors. HEK293 GLP-1R CRE-luciferase, luminescence, 24 h; GLP-1R form is constitutively active. AID 624417. hit rate 1.6% among 410,000; further: on the % scale 0 is the no-effect control and ±100 the full control effect; nearly all actives have a fitted effect of over 55% in size
# Target sequence (P43220 whole entry, looked up): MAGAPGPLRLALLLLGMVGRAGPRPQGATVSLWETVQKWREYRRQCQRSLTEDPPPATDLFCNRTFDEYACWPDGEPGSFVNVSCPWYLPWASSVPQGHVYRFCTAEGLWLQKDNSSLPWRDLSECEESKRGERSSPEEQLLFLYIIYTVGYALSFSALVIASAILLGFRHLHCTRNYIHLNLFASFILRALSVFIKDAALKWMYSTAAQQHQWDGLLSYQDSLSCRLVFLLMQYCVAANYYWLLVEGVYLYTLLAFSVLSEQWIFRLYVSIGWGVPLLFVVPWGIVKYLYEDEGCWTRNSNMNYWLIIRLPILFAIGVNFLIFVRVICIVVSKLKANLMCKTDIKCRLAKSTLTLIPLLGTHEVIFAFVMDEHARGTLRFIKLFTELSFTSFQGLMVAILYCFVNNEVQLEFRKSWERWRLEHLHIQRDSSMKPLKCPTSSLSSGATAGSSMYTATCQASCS
#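 Readout was luciferase luminescence, measured 12 min after detection reagent at room temperature. Beforehand, GLP-1R reporter HEK293 cells had sat 12 h, then received compounds for 24 hr at 37 deg C.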
# GLP-1R agonist – GLP-1 receptor (human) agonism; P43220; HEK293 GLP-1R CRE-luciferase, luminescence, 4-6 h; cells express a hypersensitive GLP-1R form; Potency, µM (top dose mostly 45.6 µM), without a hit: at the top dose activation, usual class: activators; hit rate 0.007% among 380,000; AID 624172; further: % of control where 0% means no effect
# RGS4 inhibitor – blocks human RGS4-accelerated GTP hydrolysis. Potency, µM (doses to about 114 µM), for inactives: top-dose activity change, negative = inhibition, usual class: inhibitors. P49798. Transcreener GDP fluorescence polarization, RGS4-accelerated GTP hydrolysis. hit rate 0.039% among 390,000; further: on the % scale 0 is the no-effect control and ±100 the full control effect; nearly all actives have a fitted effect of over 75% in size
# Target sequence (P49798 whole entry, looked up): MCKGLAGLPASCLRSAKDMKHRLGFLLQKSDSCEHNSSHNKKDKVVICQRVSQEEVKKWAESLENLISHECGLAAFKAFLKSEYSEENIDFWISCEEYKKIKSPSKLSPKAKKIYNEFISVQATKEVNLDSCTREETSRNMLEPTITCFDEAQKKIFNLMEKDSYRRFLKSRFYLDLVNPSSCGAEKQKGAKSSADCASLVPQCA
#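 MLSMR compounds (23 nl, pin-transferred) preincubated 10 min at room temperature with a 500nM (2x) first reagent, then RGS4 at 900nM (2x) plus Transcreener GDP mix added; fluorescence polarization (620/688 nm) read before and after 90 min at 30 °C.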
# Numbers without * were called inactive; i = inactive; ? = inconclusive; . = not tested or not shown; ! = a repeat was not active; [ ] = remark or other dose. The list is not random: actives were taken first. Their share in the collection is about 1.7%. The call rests on the fitted dose curve; in most records, active means well fitted curve in the direction sought with a large enough effect; inconclusive means small, poorly fitted or top-dose-only effect, or another doubt; inactive means no such curve, though single readings can be large; an effect the other way counts as inactive or inconclusive. Potency means the concentration at half of the fitted maximal effect.
SMILES,GLP1R cytotox,PTHR1 ag,GLP-1R inv ag,GLP-1R agonist,RGS4 inhibitor
O=S(=O)(/C(=C/c1ccc(C(F)(F)F)cc1)c1nc2ccccc2[nH]1)c1ccccc1,7.9µM*,-8%,1.8µM*,-7%,?
COc1ccc(-c2nc3ccc(C4=C(C)CC(=O)NN4)cc3[nH]2)cc1,.,.,.,29%,.
O=C(N[C@@H](Cc1ccccc1)C(=O)N[C@@H](Cc1ccccc1)C(=O)O)OCc1ccccc1,-4%,-24%,13%,-1%,0%
Cc1ccc(/C=C/c2onc(C)c2S(=O)(=O)N2CCC(C(=O)N3CCN(C)CC3)CC2)cc1,-31%,-20%,6.3µM*,6%,-8%[56.9 µM]
CCOC(=O)C(=NCCCN(C)C)NNc1ccc(Br)cc1,?,24%,4µM*,-1%,2%
Cc1ccc(Cc2c(-c3ccc(Cl)cc3)nc3ccc(Cl)cn23)cc1,-27%,-37%,?,-6%,.
COc1ccc(N2CC(NC(=O)c3ccc4c(c3)OCO4)CC2=O)cc1 (stereo not given),-9%,12%,17%,.,-34%
Cc1ccc(C(C)C)cc1OCC(=O)NC1CCCCCCC1,29%,-38%,11µM*,2%,4%
O=C(Nc1cccc(Cl)c1)c1ccc2nc(Cc3ccccc3)oc2c1,?,-35%,10µM*,.,-26%
O=C1CSC(=S)N1c1cccnc1,-29%,-11%[57.5 µM],0%,0%,-26%
Cc1ccsc1C(=O)C1CCCN(Cc2cccn2-c2ccc(Cl)cn2)C1 (stereo not given),?,-35%,?,-6%,29%
CCN(CC)CCSc1nc2c([nH]1)c(=S)n(C)c(=O)n2C,5.6µM*,-7%,?,1%,15%
COc1cc(OC)cc(C(=O)NCCOC23CC4CC(CC(C4)C2)C3)c1,1%,i,10µM*,6%,6%
Cn1ncc2c(=S)nc(Cl)[nH]c21,?,i,10µM*,4%,-9%
Cc1ccc(S(=O)(=O)N(CC(O)Cn2c3ccccc3c3ccccc32)c2cccc(C(=O)NCCO)c2)cc1 (stereo not given),-22%,i,13µM*,-1%,3%
CCOCN(C(=O)Cn1c(CC(C)C)nc2ccccc21)c1c(C)cccc1CC,-13%,-6%,11µM*,-4%,-25%
COc1ccc(NC(=O)N(C)C[C@H]2OCc3cnnn3CCCC(=O)N([C@@H](C)CO)C[C@H]2C)c(OC)c1,3%,-23%,12%,5%,.
CCn1c(SCC(=O)N2CCc3ccccc32)nnc1-c1c[nH]c2ccccc12,-8%,-85%[57.5 µM],?,2%,-7%
CCOc1ccccc1NC(=O)c1c(NCc2cccs2)sc2c1CCCCC2,-15%,-24%,13µM*,.,-27%
CC1CCN(C(=O)Cn2cc(SCC(=O)NCc3ccccc3Cl)c3ccccc32)CC1,-24%,-84%,10µM*,.,1%
Cc1ccc(NC(=O)CSc2nc(-c3ccccc3Cl)nc3cc(=O)[nH]n23)c(C)c1,-6%,i,-15%,.,4%
CC1CN(c2nc3ccccc3nc2SCC(=O)Nc2cccc(C(F)(F)F)c2)CC(C)O1 (stereo not given),?,-37%,11µM*,-6%,4%
Cc1ccc(S(=O)(=O)N2CCC[C@H]2C(=O)OCCN2C(=O)c3ccccc3C2=O)cc1,-2%,i,2%,0%,-4%
COc1ccc(OC)c(NC(=S)NCc2ccccc2OC)c1,?,-17%,?,18%,8%
CSc1cccc(NS(=O)(=O)c2ccc(-c3coc(C)n3)cc2)c1,0%,-32%,8.9µM*,0%,-14%
SMILES,GLP1R cytotox,PTHR1 ag,GLP-1R inv ag,GLP-1R agonist,RGS4 inhibitor
O=C(OCc1nnc(-c2ccccc2)o1)c1cn(-c2ccccc2)nc1-c1ccccc1,7%,-20%,13µM*,-1%,9%
CCc1ccccc1N(CC)C(=O)CCc1nc(-c2ccc(C)cc2)no1,2%,-19%,8.9µM*,6%,-6%
Cc1cccc(OCc2nc(C#N)c(NCc3ccc4c(c3)OCO4)o2)c1,-5%,-13%[57.5 µM],11µM*,4%,-30%[11.4 µM]
CC(C)(C)NC[C@@H](O)COc1ccccc1C1CCCC1,.,.,.,5%[19.8 µM],.
O=C(CSc1nnnn1C1CCCCC1)Nc1cccc(NC(=O)c2ccco2)c1,-11%,i,7.1µM*,0%,-91%[11.4 µM]
COc1ccc(-c2cc3ccccc3n2CC(O)CNCCO)cc1 (stereo not given),-12%,-6%[57.5 µM],2.8µM*,-6%,-12%
Cc1ccc(Cl)cc1-n1ncc2c(NCCc3ccccc3)ncnc21,-3%,-42%,?,.,1%
Cc1ccccc1-c1noc(CCC(=O)Nc2cccc(C)c2C)n1,0%,i,0%,.,8%
COc1cc(Cn2c(=O)sc3ccccc32)ccc1OCCC(C)C,2%,-20%,10µM*,.,1%
COc1cc(Br)cc(/C=N/NC(=O)Cc2ccc(C(F)(F)F)cc2[N+](=O)[O-])c1O,0.5µM*,0%,?,2%,-32%
CCOc1ccc(S(=O)(=O)Nc2cccc(C(=O)NCC(C)(C)N3CCOCC3)c2)cc1,-5%,i,40%,13%,-3%
CCOc1ccc(-c2nn(CC(=O)NC3CCCC3)c3c2cnc2ccc(C)cc23)cc1,-3%,i,5%,.,3%
O=C(/C=C/c1ccc(OC(F)F)cc1)Nc1cccc(S(=O)(=O)NC2=NCCCCC2)c1,?,-32%,?,-15%,-23%
CCC(=O)C(Cc1ccccc1)(Cc1ccccc1)CC(C)N(C)C (stereo not given),.,.,.,6%[96 µM],.
CC(C)c1nc2ccc(C(=O)NCCCN3CCN(c4cccc(Cl)c4)CC3)cc2o1,-17%,i,10µM*,.,-11%
O=C1CN(C(=O)COC(=O)[C@@H]2CCCN2S(=O)(=O)c2ccc(Cl)cc2)c2ccccc2N1,5%,-19%,6%,-1%,-9%
CC(C)NC(=S)N=Nc1c(O)[nH]c2ccc([N+](=O)[O-])cc12,2.5µM*,-25%,?,10%,-27%
CCOC(=O)CSc1nc2cc3c(cc2c(=O)n1CCCCCC(=O)NCc1ccc2c(c1)OCO2)OCO3,1%,?,11%,.,38%
COc1cccc(N/C(SCc2ccccc2C)=C(/C#N)C(=O)NCc2cccs2)c1,15%,i,7.1µM*,-5%,-12%
CCCOc1ccc(-c2nc(N3CCN(C)CC3)c3ccccc3n2)cc1,-8%,-3%,?,34%,26%
O=C(Nc1ccc(Cl)c(Cl)c1)Nc1ccccc1C(=O)O,-7%,-34%,5.6µM*,-6%,-6%
